# Source: PubChem (National Center for Advancing Translational Sciences (NCATS))
# Sampled rows, rich in hits. Any-hit rate of the full collection: about 17%.
# ClpP mod: qHTS Assay for Activators of ClpP. ATP-dependent Clp protease proteolytic subunit (Bacillus subtilis (strain 168)), P80244. purified B. subtilis ClpP, FRET peptide cleavage, 20 min. Potency, µM (doses to about 57.5 µM), without a hit: at the highest dose activity change, negative = active. 340,000 compounds, 1.9% hits. AID 651965, 2013; active = well fitted falling curve with a large enough effect; inconclusive = small, poorly fitted or top-dose-only effect; inactive = no such curve, though single readings can be large or run the other way; also: the source files actives as falling curves though it sought activators and does not explain the sign; nearly all actives have a fitted effect of over 65% in size
#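 ClpP 10 microg/mL final, pH 8 Tris/KCl buffer with BSA, glycerol, Tween-20; compound pinned in; FRET-FV substrate; RT 20 min; Ex320/Em430; ΔFRET vs ADEP 5.8 microM, DMSO, no enzyme.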
# DT40 TDP1 CPT: growth inhibition of DT40 Tdp1-/-;hTDP1 cells with camptothecin (screen for TDP1 inhibitors). chicken DT40 Tdp1-/-;hTDP1 cells + 20 nM CPT, ATP luminescence, 48 h. Potency, µM (top dose mostly 46.2 µM), for inactives: at the highest dose activity change, negative = growth inhibition, most hits filed as inhibitors. 420,000 compounds, 12% hits. AID 686979; also: % is scaled to controls: 0 for no effect and ±100 for the full control effect; nearly all actives have a fitted effect of over 55% in size
#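 Chicken DT40 Tdp1-/- cells stably complemented with human TDP1 were seeded at 400 cells/well in medium containing 20 nM camptothecin, exposed to pin-transferred compounds, and grown at 37 °C for at least 48 hr. Viability was read as ATP luminescence.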
# TDP1 cell noCPT: qHTS for Inhibitors of human tyrosyl-DNA phosphodiesterase 1 (TDP1): qHTS in cells in absence of CPT | Potency, µM (top dose mostly 46.2 µM), inactives show at the highest dose activity change, negative = growth inhibition, actives largely listed as inhibitors | DT40 Tdp1-/- hTDP1 cells, no CPT, ATP luminescence, 48 h | 420,000 compounds, 15% hits; also: % is scaled to controls: 0 for no effect and ±100 for the full control effect; nearly all actives have a fitted effect of over 55% in size
#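 Growth kinetics read by CellTiter-Glo luminescence after ≥48 hr at 37 °C. Cells: DT40 Tdp1-/- stably carrying human TDP1, 400 per well, compound exposure in the absence of CPT (DMSO vehicle).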
# TDP1 block: inhibitors of human tyrosyl-DNA phosphodiesterase TDP1 | Q9NUW8 | recombinant TDP1, AlphaScreen DNA substrate cleavage | Potency, µM (series often up to 130 µM), without a hit: at the top dose activity change, negative = inhibition, actives largely listed as inhibitors | 350,000 compounds, 0.28% hits | AID 485290; also: % is scaled to controls: 0 for no effect and ±100 for the full control effect; nearly all actives have a fitted effect of over 40% in size
# Target sequence (Q9NUW8 whole entry, looked up): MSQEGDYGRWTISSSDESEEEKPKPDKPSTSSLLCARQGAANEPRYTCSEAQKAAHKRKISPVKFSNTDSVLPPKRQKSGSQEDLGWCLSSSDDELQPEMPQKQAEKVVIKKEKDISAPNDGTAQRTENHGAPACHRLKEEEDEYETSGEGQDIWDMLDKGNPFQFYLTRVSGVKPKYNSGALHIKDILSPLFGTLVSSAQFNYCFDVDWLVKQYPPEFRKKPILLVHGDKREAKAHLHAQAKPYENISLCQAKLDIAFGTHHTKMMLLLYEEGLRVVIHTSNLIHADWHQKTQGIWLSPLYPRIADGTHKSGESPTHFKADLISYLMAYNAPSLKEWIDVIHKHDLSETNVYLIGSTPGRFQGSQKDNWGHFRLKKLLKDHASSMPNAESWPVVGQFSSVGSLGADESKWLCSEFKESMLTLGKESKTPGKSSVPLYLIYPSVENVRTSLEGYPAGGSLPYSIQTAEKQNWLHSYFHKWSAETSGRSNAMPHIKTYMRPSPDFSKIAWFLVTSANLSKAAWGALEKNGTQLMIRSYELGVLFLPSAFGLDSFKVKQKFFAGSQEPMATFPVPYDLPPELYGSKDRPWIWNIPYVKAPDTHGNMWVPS
#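 Steps: enzyme plus compound, 15 min RT; add biotin/phosphotyrosine-FITC oligonucleotide (15 nM final), react 5 min; add donor/acceptor beads (10 ug/ml final), 10 min; read AlphaScreen. Tdp1 at 1 nM final.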
# * marks the source's active call; other numbers are inactive results; u = inconclusive; x = no result given; [ ] = remark or other dose. Unless noted, calls follow the shape of the dose curve; as a rule, active = well fitted curve in the direction sought with a large enough effect; inconclusive = small, poorly fitted or top-dose-only effect, or another doubt; inactive = no such curve, though single readings can be large; an effect the other way counts as inactive or inconclusive. Potency is read from the fitted curve at half-maximal effect.
SMILES,ClpP mod,DT40 TDP1 CPT,TDP1 cell noCPT,TDP1 block
COc1ccccc1N1CCN(C(c2cccs2)C(C)NC(=O)C(=O)N2CCCCC2)CC1 (centres undefined),-5%,-29%,1%,1%
O=C(CSc1nc2cc3ccccc3cc2[nH]1)Nc1cccc(C(F)(F)F)c1,8%,18µM*,21µM*,3%
Nc1ccn([C@@H]2O[C@H](CO)[C@@H](O)[C@H]2O)c(=O)n1,1%,2%,-1%,10%[56.1 µM]
C[C@@H]1CCCCCCCCC(=O)OCCN1C(=O)OC(C)(C)C,1%,16µM*,u,-3%
CCOC(=O)CSc1nc2sc3c(c2c(=O)n1Cc1ccccc1)CCC(C(C)(C)C)C3 (centres undefined),-3%,-10%,5%,2%[12.3 µM]
CCCn1c(C)nc2c(N3CCC(N(C)C)C3)nc(C)nc21 (centres undefined),x,x,x,7%
Cc1ccccc1NC(=O)c1nc(S(C)(=O)=O)ncc1Cl,-1%,2.3µM*,2.3µM*,3%
O=C(NCCCn1ccnc1)c1ccc(S(=O)(=O)N2CCOCC2)cc1,-1%,1%,-3%,3%
CC1(C)SC(=S)N(/N=C/c2ccc(O)cc2)C1N(O)C(=O)Nc1ccc([N+](=O)[O-])cc1 (centres undefined),-2%,23µM*,u,9%
CSc1ccccc1CNc1nc(NCC2CC2)nc2ccsc12,-9%,15µM*,21µM*,x
O=C(NCc1cccnc1)c1ccc(COc2ccccc2Cl)cc1,-3%,u,13µM*,-2%
C/C(=N\NC(=O)CSCc1ccc([N+](=O)[O-])cc1)c1ccccc1,-3%,u,16µM*,7%
Cc1ccc(C(O)c2ncc(-c3ccc(F)cc3)[nH]2)c(C)c1 (centres undefined),-4%,u,u,x
O=C(CCCCCNC(=O)N1CCn2c1nc1ccccc12)NCc1ccccc1,-3%,u,u,-1%
CCOCc1cc(CN2CCN(c3ccccc3OC)CC2)c(O)c2ncccc12,0%,5.2µM*,5.2µM*,13%
COCCCNC(=O)N1CCN(c2nnc(C)c3c(C)n(-c4ccc(Cl)cc4)nc23)CC1,-7%,-10%,-12%,5%
CC(=O)N1SC(N)=NC1c1ccccc1 (centres undefined),4%,4%,-12%,2%
CC(=O)c1cccc(CN2CCC(C(=O)Nc3ccc(-c4cccc(C)c4)cc3)CC2)c1,x,10µM*,6.5µM*,x
O=C(COc1ccc(S(=O)(=O)N2CCOCC2)cc1)Nc1ccc(Br)cc1,2%,u,u,0%
Cc1cc(N(C)N)nc(NC(=O)NS(=O)(=O)c2ccccc2Cl)n1,x,-1%,-3%,x
CCc1ccc(OCC(=O)c2c(O)c3ccccc3oc2=O)cc1,-15%,u,23µM*,-5%
CCN(CCCNC(=O)COc1cc(=O)n(CC)c2ccccc12)c1ccccc1,-1%,23µM*,u,5%
CN1CCc2c(sc(NC(=O)c3ccc(S(=O)(=O)N4CCOCC4)cc3)c2C(N)=O)C1,-7%,-22%,-30%,2%
O=C(NCC1CCN(Cc2cccc(Cl)c2)CC1)Nc1ccc(Cl)cc1,0%,u,u,x
C=CCn1c(SCC(=O)N(C)CC(=O)Nc2ccc(C)cc2)nnc1-c1ccncc1,x,17%,-5%,0%
SMILES,ClpP mod,DT40 TDP1 CPT,TDP1 cell noCPT,TDP1 block
CCC(C)[C@H]1CN=C(N)N1CCc1cccc2ccccc12 (some centres undefined),-1%,1.8µM*,2.1µM*,x
O=C(CCc1nnc2n(Cc3ccc(F)cc3)c(=O)c3ccccc3n12)N1CCN(c2ccccn2)CC1,-15%,u,21µM*,3%
CCCCCC(=O)NNC(=S)NC(=O)c1cccc([N+](=O)[O-])c1,0%,15µM*,13µM*,0%
CCCCNC(=O)C1(C)CCCCN1Cc1ccc2ccccc2c1 (centres undefined),u,23µM*,u,x
Cn1c(=O)cc(OCC(=O)N2CCN(c3cccc(C(F)(F)F)c3)CC2)c2ccccc21,3%,21µM*,15µM*,7%
Cn1ncc2c(Nc3ccc(O)cc3)nc(Cl)nc21,x,-3%,-5%,-5%
C[N+](C)(CCOc1ccccc1)Cc1cccs1,x,6%,-25%,x
OCC1(Cc2cccc(Cl)c2)CCCN(Cc2sc(N3CCCC3)nc2Cl)C1 (centres undefined),-1%,21µM*,18µM*,5%
O=C1/C(=C/c2ccc(O)cc2)SC(=S)N1Cc1cccnc1,x,-24%,-17%,2%
O=C(C[n+]1cc(Br)cc(Br)c1)c1ccc(I)cc1,1%,-14%,-25%,x
Clc1ccc(-n2cccc2CN2CCc3nnc(Cc4ccccc4)n3CC2)nc1,x,4%,-14%,x
N=c1ccn2c(n1)OCC1C2O[C@@H](O)[C@H]1O (some centres undefined),x,0.13µM*,0.15µM*,2%
Cc1ccccc1NC(=O)Nc1nc(C(N)C2CCCCC2)cs1 (centres undefined),0%,23µM*,u,x
CCCNC(=O)C1(C)CCN(C(=O)c2c(Cl)cccc2Cl)C1 (centres undefined),-2%,0%,6%,x
O=[N+]([O-])c1ccc(N/N=C\c2cccn2-c2ccccc2)nc1,-2%,12µM*,u,13%
CC(=O)c1c(C)n(CCc2ccc(Cl)cc2)c2ccc(O)cc12,1%,11%,-4%,x
O=C(COC(=O)CCS(=O)(=O)c1ccccc1)Nc1ccc(N2CCCCC2)cc1,-1%,3%,-21%,3%
Clc1ccc(OCCCCCN2CCCC2)c(Br)c1,x,u,23µM*,-5%
N#Cc1nc(-c2ccc(OCc3ccccc3Cl)cc2)oc1NCCCn1ccnc1,x,x,x,5%
O=C(CCCN1C(=O)NC2(CCCC2)C1=O)NCc1ccccc1,-4%,0%,1%,0%[56.1 µM]
COc1ccc(OC)c(NC(=O)CN(C)S(=O)(=O)c2ccc(C(=O)N3CCOCC3)s2)c1,-1%,u,u,-4%
CC1=NNC(=O)C1CCC(=O)N/N=C/C(Br)=C/c1ccccc1 (centres undefined),-2%,2.9µM*,2.1µM*,5%
Cc1ccc(N2C(=O)N(CC(=O)C(C)(C)C)c3ccccc3S2(=O)=O)cc1,x,x,x,5%
CCN1C(=O)[C@@H]2[C@@H](c3ccc(-c4ccc(F)cc4)cc3)N3CCC[C@@]3(C(=O)OC)[C@@H]2C1=O,-1%,u,u,10%
Cc1cc(C)cc(OCC(=O)N(Cc2ccco2)c2c(N)n(Cc3ccccc3)c(=O)[nH]c2=O)c1,-5%,-2%,3%,0%
COc1cc(/C=C/C(=O)OCC(=O)N2CCC(Cc3ccccc3)CC2)ccc1O,1%,u,15µM*,3%
